According to PubChem BioAssay (Tox21):
Inconclusive results are not listed. Where a call stands in place of a potency, no number is given. Calls of active or inactive are those of the source. Unless noted, calls come from the whole dose curve; as a rule, active = well fitted curve in the direction sought with a large enough effect in the repeat runs; inconclusive = weak or mixed curves; inactive = no such curve, though single readings can be large; an effect the other way counts as inactive or inconclusive.

Experiments:
[1] = biological target: Peroxisome proliferator-activated receptor delta (Homo sapiens) (UniProt Q03181); assay: qHTS assay to identify small molecule agonists of the peroxisome proliferator-activated receptor delta (PPARd) signaling pathway (AID 743212; calls by dose curve)
Method in brief: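 HEK293H UAS-bla reporter cells, human PPARd system; compounds delivered in DMSO after 5 h plating, then at 37 C. Beta-lactamase FRET read, 2 h RT substrate step.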

[2] = qHTS assay to identify small molecule antagonists of the peroxisome proliferator-activated receptor delta (PPARd) signaling pathway - cell viability counter screen (AID 743213); note: nearly all actives have a fitted effect of over 50% in size; note: potency is the fitted concentration of half-maximal effect
Method in brief: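 Viability counter-screen, qHTS format: PPARd-bla HEK293H, L165041 300 nM final, 17 h compound exposure at 37 C, CellTiter-Glo luminescence after 30 min RT.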

[3] = biological target: Peroxisome proliferator-activated receptor delta (Homo sapiens) (UniProt Q03181); assay: qHTS assay to identify small molecule antagonists of the peroxisome proliferator-activated receptor delta (PPARd) signaling pathway (AID 743215; active = well fitted inhibition curve with a large enough effect in the signal ratio in the repeat runs, not every such curve was filed as active; the % refers to the signal ratio;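 note: cells stimulated with agonist L165041 at 300 nM final during compound exposure; series mostly up to about 62 µM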)
Method in brief: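 HEK293H UAS-bla, PPARd; agonist L165041 300 nM final with cpd in DMSO; 37 C 17 h; FRET substrate, RT 2 h; fluorescence intensity.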

[4] = biological target: Bile acid receptor (Homo sapiens) (UniProt Q96RI1); assay: qHTS assay to identify small molecule antagonists of the farnesoid-X-receptor (FXR) signaling pathway (AID 743217; active = well fitted inhibition curve with a large enough effect in the signal ratio in the repeat runs, not every such curve was filed as active; the % refers to the signal ratio)
Method in brief: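 GeneBLAzer FXR-UAS-bla HEK 293T, CDCA-stimulated (50 uM final). Compound treatment 16 h, 37 °C. Detection: beta-lactamase cleavage of B/G FRET substrate, fluorescence.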

[5] = qHTS assay to identify small molecule agonists of the farnesoid-X-receptor (FXR) signaling pathway - cell viability counter screen (AID 743218); note: nearly all actives have a fitted effect of over 45% in size; note: potency is the fitted concentration of half-maximal effect
Method in brief: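 Parallel cytotoxicity test: compound-treated (16 h, 37 C) HEK 293T FXR-bla reporter cells were lysed with CellTiter-Glo and luminescence recorded.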

[6] = biological target: Bile acid receptor (Homo sapiens) (UniProt Q96RI1); assay: qHTS assay to identify small molecule agonists of the farnesoid-X-receptor (FXR) signaling pathway (AID 743220; active = well fitted activation curve with a large enough effect in the signal ratio in the repeat runs, not every such curve was filed as active; the % refers to the signal ratio)
Method in brief: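 Beta-lactamase reporter under UAS control in GeneBLAzer FXR HEK 293T cells (5000/well) measured with LiveBLAzer FRET substrate after 2 h at room temperature. Compound exposure lasted 16 h at 37C.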

[7] = qHTS assay to identify small molecule antagonists of the farnesoid-X-receptor (FXR) signaling pathway - cell viability counter screen (AID 743221; active = well fitted cell-killing curve with a large enough effect in the repeat runs, not every such curve was filed as active; note: nearly all actives have a fitted effect of over 50% in size)
Method in brief: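 Luminescence from CellTiter-Glo measures cytotoxicity in GeneBLAzer FXR-UAS-bla HEK 293T cells. Cells were exposed to compounds with 50 uM chenodeoxycholic acid (final) for 16 h at 37 C, in wells also used for the reporter readout.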

[8] = biological target: Vitamin D3 receptor (Homo sapiens) (UniProt P11473); assay: qHTS assay to identify small molecule agonists of the vitamin D receptor (VDR) signaling pathway (AID 743222; calls by dose curve)
Method in brief: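 In VDR-bla cells, compound-induced beta-lactamase expression is quantified by FRET substrate fluorescence. Treatment lasts 16 h at 37C; substrate develops 2 h at room temperature.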

[9] = biological target: Vitamin D3 receptor (Homo sapiens) (UniProt P11473); assay: qHTS assay to identify small molecule antagonists of the vitamin D receptor (VDR) signaling pathway (AID 743223; active = well fitted inhibition curve with a large enough effect in the signal ratio in the repeat runs, not every such curve was filed as active; the % refers to the signal ratio)
Method in brief: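 Antagonist mode uses 1alpha,25-dihydroxyvitamin D3 at 3 nM final as stimulus. VDR-bla cells receive compounds in DMSO, incubate 16 h at 37C, then a beta-lactamase FRET substrate for 2 h at room temperature before fluorescence measurement.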

[10] = qHTS assay to identify small molecule agonists of the vitamin D receptor (VDR) signaling pathway - cell viability counter screen (AID 743224); note: nearly all actives have a fitted effect of over 50% in size; note: potency is the fitted concentration of half-maximal effect
Method in brief: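 Plated VDR-bla cells (4 h, 37C) received compound, incubated 16 h, then LiveBLAzer substrate 2 h RT; CellTiter-Glo added afterwards, luminescence read at 30 min.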

[11] = qHTS assay to identify small molecule antagonists of the vitamin D receptor (VDR) signaling pathway - cell viability counter screen (AID 743225); note: nearly all actives have a fitted effect of over 50% in size
Method in brief: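 Read-out: CellTiter-Glo luminescence measured 30 min after reagent addition at room temperature. Cells were VDR-bla HEK 293T exposed 16 h at 37C, 5% CO2, to compound with 3 nM final calcitriol agonist.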

[12] = qHTS assay to identify small molecule agonists of the NFkB signaling pathway (AID 1159509; active = well fitted curve in the direction sought with a large enough effect in the signal ratio in the repeat runs, not every such curve was filed as active; the % refers to the signal ratio; note: series mostly up to about 61 µM)
Method in brief: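 NFkB-bla ME-180 cells with a beta-lactamase reporter under an NF-kB response element were plated overnight, treated with compounds in DMSO for 5 hr at 37 C, then loaded with FRET substrate for 1.5 hr at room temperature.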

[13] = qHTS assay to identify small molecule agonists of the endoplasmic reticulum stress response signaling pathway (AID 1159516; active = well fitted activation curve with a large enough effect in the signal ratio in the repeat runs, not every such curve was filed as active; the % refers to the signal ratio)
Method in brief: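 An ESRE-bla HeLa cell assay: compounds were pin-transferred from DMSO onto overnight-plated cells and left 5 hr at 37 C. Substrate was then loaded for 2 hr at room temperature before reading fluorescence at 460 nm and 530 nm.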

[14] = qHTS assay to identify small molecule agonists of the endoplasmic reticulum stress response signaling pathway - cell viability counter screen (AID 1159517; calls by dose curve)
Method in brief: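 Cells, HeLa ESRE-bla; density, 1,500/well; dosing, 5 hr at 37 C, 5% CO2; readout, CellTiter-Glo luminescence after 30 min RT.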

[15] = qHTS assay to identify small molecule antagonists of the retinoid-related orphan receptor gamma (ROR-gamma) signaling pathway - cell viability counter screen (AID 1159520); note: nearly all actives have a fitted effect of over 50% in size
Method in brief: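 Cytotoxicity was read from cellular ATP (CellTiter-Glo luminescence) after 16 hr at 37 C with 1 uM doxycycline induction. The inducer was added 2 hr after compound transfer to Tet-on ROR gamma CHO cells.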

[16] = biological target: Nuclear receptor ROR-gamma (Homo sapiens) (UniProt P51449); assay: qHTS assay to identify small molecule antagonists of the retinoid-related orphan receptor gamma (ROR-gamma) signaling pathway (AID 1159521; note: nearly all actives have a fitted effect of over 50% in size; note: potency is the fitted concentration of half-maximal effect)
Method in brief: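 CHO Tet-on RORγ, RORE-luc reporter. Cpd 2 h pre-incubation, then dox hyclate 1 uM final, 16 h, 37 C/5% CO2. ONE-Glo luminescence; decrease = antagonist.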

[17] = qHTS assay to identify small molecule agonists of the AP-1 signaling pathway - cell viability counter screen (AID 1159525; calls by dose curve; note: nearly all actives have a fitted effect of over 55% in size; note: potency is the fitted concentration of half-maximal effect)
Method in brief: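 Luminescent ATP readout (Cell Titer Glo, 30 min RT), normalised to DMSO and tetra n-octyl ammonium bromide controls. Cells were ME-180 AP-1-bla in 0.5% dialyzed FBS Opti-MEM, with a 5 h, 37 °C compound exposure.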

[18] = qHTS assay to identify small molecule agonists of the peroxisome proliferator-activated receptor delta (PPARd) signaling pathway - cell viability counter screen (AID 743211); note: nearly all actives have a fitted effect of over 55% in size
Method in brief: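 HEK293H PPARd-bla, 3000 cells/well; 5 h preincubation 37C/5% CO2; cpd in DMSO, 17 h 37C; B/G FRET substrate 2 h RT; CellTiter-Glo 30 min RT, luminescence.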

[19] = qHTS assay to identify small molecule agonists of the AP-1 signaling pathway (AID 1159526; calls by dose curve; note: potency is the fitted concentration of half-maximal effect)

Sequence of Vitamin D3 receptor (Homo sapiens) (P11473 whole entry, looked up): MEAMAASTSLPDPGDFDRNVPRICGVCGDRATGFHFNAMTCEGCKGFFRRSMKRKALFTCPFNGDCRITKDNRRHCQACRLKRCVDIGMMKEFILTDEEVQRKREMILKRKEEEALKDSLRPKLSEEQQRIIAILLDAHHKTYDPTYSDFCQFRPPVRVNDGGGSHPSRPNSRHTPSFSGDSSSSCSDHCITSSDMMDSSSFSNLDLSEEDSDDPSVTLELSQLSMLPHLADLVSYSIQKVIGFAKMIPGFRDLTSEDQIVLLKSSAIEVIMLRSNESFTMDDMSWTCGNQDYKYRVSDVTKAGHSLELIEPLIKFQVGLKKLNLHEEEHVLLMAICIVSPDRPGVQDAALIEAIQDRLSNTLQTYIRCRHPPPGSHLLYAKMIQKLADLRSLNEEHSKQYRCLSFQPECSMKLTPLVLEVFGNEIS
Sequence of Peroxisome proliferator-activated receptor delta (Homo sapiens) (Q03181 whole entry, looked up): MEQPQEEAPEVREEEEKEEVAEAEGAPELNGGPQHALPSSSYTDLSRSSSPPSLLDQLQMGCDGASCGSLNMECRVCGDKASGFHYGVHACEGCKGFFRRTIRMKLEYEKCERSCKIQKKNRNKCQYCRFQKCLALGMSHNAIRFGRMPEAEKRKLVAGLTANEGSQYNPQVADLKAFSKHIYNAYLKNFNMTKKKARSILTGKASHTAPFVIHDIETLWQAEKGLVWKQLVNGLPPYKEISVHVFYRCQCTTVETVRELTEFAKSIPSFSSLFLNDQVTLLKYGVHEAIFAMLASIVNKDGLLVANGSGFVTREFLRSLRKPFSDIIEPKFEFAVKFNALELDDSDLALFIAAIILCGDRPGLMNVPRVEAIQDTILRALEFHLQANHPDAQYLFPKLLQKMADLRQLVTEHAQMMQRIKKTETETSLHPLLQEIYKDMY
Sequence of Bile acid receptor (Homo sapiens) (Q96RI1 whole entry, looked up): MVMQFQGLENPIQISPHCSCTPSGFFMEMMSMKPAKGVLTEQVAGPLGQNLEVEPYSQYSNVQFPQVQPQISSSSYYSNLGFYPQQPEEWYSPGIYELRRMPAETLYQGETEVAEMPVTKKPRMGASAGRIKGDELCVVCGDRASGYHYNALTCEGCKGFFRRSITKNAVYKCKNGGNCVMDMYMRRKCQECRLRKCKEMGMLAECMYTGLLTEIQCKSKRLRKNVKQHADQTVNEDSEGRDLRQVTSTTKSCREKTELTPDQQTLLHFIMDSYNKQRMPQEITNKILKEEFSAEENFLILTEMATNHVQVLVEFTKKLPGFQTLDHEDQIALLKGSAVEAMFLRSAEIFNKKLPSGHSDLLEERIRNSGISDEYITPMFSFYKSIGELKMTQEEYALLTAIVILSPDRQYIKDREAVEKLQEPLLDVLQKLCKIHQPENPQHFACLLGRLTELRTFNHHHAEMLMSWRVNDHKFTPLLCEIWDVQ

Structure (SMILES)	Potency [1]	Potency [2]	Potency [3]	Potency [4]	Potency [5]	Potency [6]	Potency [7]	Potency [8]	Potency [9]	Potency [10]	Potency [11]	Potency [12]	Potency [13]	Potency [14]	Potency [15]	Potency [16]	Potency [17]	Potency [18]	Potency [19]
N#CCCN(CCO)CCO	inactive	inactive	inactive	inactive	inactive	inactive	inactive	inactive	inactive	inactive	inactive	inactive	inactive	inactive	inactive	inactive	inactive		
CCC1(CO)COCOC1	inactive		inactive		inactive		inactive	inactive			inactive	inactive	inactive	inactive	inactive	inactive	inactive	inactive	inactive
Brc1cc(Br)c(Oc2cc(Br)c(Br)cc2Br)cc1Br		23.9 µM (active)			inactive		inactive			23.9 µM (active)	inactive	inactive	inactive	inactive	inactive	inactive	inactive		
CC1=C(CC=O)C(C)(C)CCC1		inactive			inactive		inactive	inactive		inactive	inactive	inactive	inactive	inactive	inactive	inactive	inactive	inactive	inactive
C=C(C)CCCC(C)CCO (stereo not drawn)	inactive	inactive			inactive		inactive			inactive		inactive	inactive	inactive	inactive	inactive	inactive		inactive
O=C(/C=C/c1ccc(O)c(O)c1)O[C@@H]1C[C@@](OC(=O)/C=C/c2ccc(O)c(O)c2)(C(=O)O)C[C@@H](O)[C@@H]1O		inactive	inactive		inactive		inactive	inactive	inactive	inactive	inactive	inactive	inactive	inactive	inactive	inactive	inactive	inactive	inactive
CN1CCCN=C1COC(=O)C(O)(c1ccccc1)C1CCCCC1 (stereo not drawn)	inactive		inactive	inactive	inactive	inactive	inactive			inactive	inactive	inactive	inactive	inactive	inactive	inactive	inactive		inactive
C=C1C[C@@]23CC[C@H]4[C@@](C)(CCC[C@@]4(C)C(=O)O[C@@H]4O[C@H](CO)[C@@H](O)[C@H](O)[C@H]4O)[C@@H]2CC[C@]1(O[C@@H]1O[C@H](CO)[C@@H](O)[C@H](O[C@@H]2O[C@H](CO)[C@@H](O)[C@H](O)[C@H]2O)[C@H]1O[C@@H]1O[C@H](CO)[C@@H](O)[C@H](O)[C@H]1O)C3	inactive	inactive	inactive	inactive	inactive	inactive	inactive	inactive	inactive	inactive		inactive	inactive	inactive	inactive	inactive		inactive	inactive
CN1CCCC(n2nc(Cc3ccc(Cl)cc3)c3ccccc3c2=O)CC1 (stereo not drawn)			inactive		21.1 µM (active)							inactive	inactive	inactive	inactive	inactive	inactive	inactive	12 µM (active)
CCOC(=O)c1ccc(I)cc1	inactive	inactive	inactive	inactive	inactive	inactive	inactive	inactive	inactive	inactive	inactive	inactive	inactive	inactive	inactive	inactive	inactive	inactive	
O=C=Nc1cccc(C(F)(F)F)c1	inactive		inactive									inactive	inactive	inactive	inactive	inactive			inactive
CC(C)(c1ccccc1)c1ccccc1		inactive			inactive		inactive		inactive	inactive	inactive	inactive	inactive	inactive	inactive	inactive		inactive	inactive
COc1cc(N)c(Cl)cc1C(=O)NC1CCN(CCCOc2ccc(F)cc2)CC1OC (stereo not drawn)	inactive		inactive				inactive				inactive	inactive	inactive	inactive	inactive	inactive	inactive		inactive
C1C[C@@H]2[C@H]3CC[C@H](C3)[C@@H]2C1		inactive	inactive		inactive		inactive		inactive	inactive	inactive	inactive	inactive	inactive	inactive	inactive	inactive	inactive	
N#[N+]c1ccc2c(S(=O)(=O)[O-])cccc2c1O		inactive			inactive		inactive	inactive	inactive	inactive	inactive	inactive	inactive	inactive	inactive	inactive		inactive	inactive
Cc1[nH]cnc1CN1CCc2c(c3ccccc3n2C)C1=O		inactive			inactive		inactive	inactive	inactive	inactive	inactive	inactive	inactive	inactive	inactive	inactive	inactive	inactive	inactive
Cc1cccc(O)c1N		inactive		inactive	inactive	inactive	inactive			inactive	inactive	inactive	inactive	inactive	inactive	13.8 µM (active)	44.1 µM (active)	inactive	
C=C1CCC2CC1C2(C)C (stereo not drawn)	inactive				inactive		inactive	inactive	inactive	inactive	inactive	inactive	inactive	inactive	inactive	inactive	inactive	inactive	inactive
